From PubChem BioAssay (EPA / NIEHS)
Inconclusive results are not listed. Activity calls are given as the source filed them. The calls were made as follows, unless noted: active = hit-call score of the fitted dose curve at least 0.9, where 1 is the maximum; inactive = score below 0.9.

Experiments:
[1] = molecular target: Transcription factor Sp1 (Homo sapiens) (UniProt P08047); test: ATG_Sp1_CIS: Attagene CIS-FACTORIAL HepG2 Assay for human Specificity Protein 1 (Sp1) (AID 2282961); conditions: HepG2 Sp1 cis-reporter transcription, actives raise or lower the signal
Procedure, shortened: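 Read-out: fluorescence of 6-FAM-labeled, HpaI-digested RT-PCR products separated by capillary electrophoresis. HepG2 cells carried transfected cis-element reporter units and were exposed to chemicals for 24 h; gain or loss of signal fitted relative to DMSO.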

[2] = ATG_SREBP_CIS: Attagene CIS-FACTORIAL HepG2 Assay for human Sterol Regulatory Element Binding (SREBP) (AID 2282962); conditions: HepG2 Attagene cis-factorial SREBP reporter, mRNA; actives raise or lower the signal
Procedure, shortened: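 mRNA induction of transfected cis-promoter reporters in HepG2 cells, 24 h post-dose. Detection: RT-PCR with 6-FAM-labelled products, HpaI digest, capillary electrophoresis. DMSO served as negative control and baseline.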

[3] = ATG_TA_CIS: Attagene CIS-FACTORIAL HepG2 Assay for human TA Basal Promoter (AID 2282964); conditions: HepG2 Attagene CIS-factorial TA basal promoter reporter; actives raise or lower the signal
Procedure, shortened: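 HepG2 cells transiently transfected with multiple reporter units under cis promoter elements, reporting endogenous transcription factor activity; this endpoint tracks the TA basal promoter as background control. Reporter mRNA after 24 h dosing measured by RT-PCR/capillary electrophoresis; bidirectional fits versus DMSO.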

[4] = ATG_TCF_b_cat_CIS: Attagene CIS-FACTORIAL HepG2 Assay for human T-Cell-Factor with beta-catenin (TCF/b-cat) (AID 2282965); conditions: HepG2 TCF/beta-catenin cis-reporter transcription, actives raise or lower the signal
Procedure, shortened: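 HepG2, transient MRTU transfection, cis-element-driven reporters (endogenous TFs). 24 h compound exposure. Readout: reporter mRNA by RT-PCR + 6-FAM primer extension, HpaI digest, capillary electrophoresis. Gain/loss fit vs DMSO baseline.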

[5] = ATG_TAL_CIS: Attagene CIS-FACTORIAL HepG2 Assay for human TAL Basal Promoter (AID 2282966); conditions: HepG2 Attagene cis-factorial TAL promoter reporter; actives raise or lower the signal;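 also: background control endpoint measuring basal TAL promoter reporter mRNA not a specific factor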
Procedure, shortened: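 HepG2 cells transiently transfected with multiplexed cis-promoter reporter units, dosed 24 h. Reporter mRNA quantified by RT-PCR, 6-FAM labelling, HpaI digestion and capillary electrophoresis; TAL basal promoter serves as background control, fitted bidirectionally versus DMSO.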

[6] = ATG_TGFb_CIS: Attagene CIS-FACTORIAL HepG2 Assay for human Transforming Growth Factor (TGF) (AID 2282967); conditions: HepG2 Attagene CIS TGFb reporter, mRNA transcription; actives raise or lower the signal
Procedure, shortened: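 HepG2 cells transiently transfected with cis-promoter-driven multiple reporter units measure endogenous TF activity; reporter mRNA quantified at 24 h by RT-PCR, FAM labeling, HpaI digestion and capillary electrophoresis. Bidirectional fit vs DMSO.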

[7] = ATG_VDRE_CIS: Attagene CIS-FACTORIAL HepG2 Assay for human Vitamin D Receptor Element (VDRE) (AID 2282968); conditions: HepG2 VDRE cis-reporter transcription, actives raise or lower the signal
Procedure, shortened: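 Transiently transfected HepG2 cells carrying cis-regulated reporter transcription units were exposed for 24 h. Reporter mRNA was measured by RT-PCR with fluorescent labelling and capillary electrophoresis, and fitted in both directions against DMSO.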

[8] = molecular target: Estrogen receptor (Homo sapiens) (UniProt P03372); test: ATG_ERa_TRANS: Attagene TRANS-FACTORIAL HepG2 Assay for human Estrogen Receptor alpha (ERa) (AID 2282970; active = hit-call score of the fitted dose curve at least 0.9, where 1 is the maximum); conditions: HepG2 Attagene TRANS ERa GAL4 reporter, mRNA
Procedure, shortened: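 HepG2 cells transiently transfected with multiplexed GAL4-UAS reporter units read out chimeric NR-Gal4 activity. After 24 h compound exposure, reporter mRNA was quantified by RT-PCR, 6-FAM labeling, HpaI digestion and capillary electrophoresis, relative to DMSO.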

[9] = molecular target: Signal transducer and activator of transcription 3 (Homo sapiens) (UniProt P40763); test: ATG_STAT3_CIS: Attagene CIS-FACTORIAL HepG2 Assay for human Signal Transducer and Activator of Transcription 3 (STAT3) (AID 2282963); conditions: HepG2, Attagene cis-factorial STAT3 reporter transcription; actives raise or lower the signal
Procedure, shortened: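 HepG2 cells transiently transfected with multiple cis-element-driven reporter units report endogenous transcription factor activity. After 24 h compound exposure, reporter mRNA is measured by RT-PCR, 6-FAM labelling, HpaI digestion and capillary electrophoresis. Fitted bidirectionally versus DMSO.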

[10] = molecular target: Nuclear receptor subfamily 1 group I member 3 (Homo sapiens) (UniProt Q14994); test: ATG_CAR_TRANS: Attagene TRANS-FACTORIAL HepG2 Assay for human Constitutive Androstane Receptor (CAR) (AID 2282969; active = hit-call score of the fitted dose curve at least 0.9, where 1 is the maximum;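 also: activators raise reporter mRNA above DMSO so AC50 marks induction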); conditions: HepG2 Attagene TRANS-FACTORIAL CAR reporter
Procedure, shortened: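 HepG2 cells transiently transfected with GAL4-UAS reporter units; TRANS format reads activity of exogenous chimeric NR-Gal4 protein. After 24 h dosing, reporter mRNA quantified by RT-PCR, 6-FAM labelling and capillary electrophoresis; gain of signal fitted against DMSO.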

Measured: AC50

Chain of Nuclear receptor subfamily 1 group I member 3 (Homo sapiens) (Q14994 whole entry, looked up, the tested form may be a part): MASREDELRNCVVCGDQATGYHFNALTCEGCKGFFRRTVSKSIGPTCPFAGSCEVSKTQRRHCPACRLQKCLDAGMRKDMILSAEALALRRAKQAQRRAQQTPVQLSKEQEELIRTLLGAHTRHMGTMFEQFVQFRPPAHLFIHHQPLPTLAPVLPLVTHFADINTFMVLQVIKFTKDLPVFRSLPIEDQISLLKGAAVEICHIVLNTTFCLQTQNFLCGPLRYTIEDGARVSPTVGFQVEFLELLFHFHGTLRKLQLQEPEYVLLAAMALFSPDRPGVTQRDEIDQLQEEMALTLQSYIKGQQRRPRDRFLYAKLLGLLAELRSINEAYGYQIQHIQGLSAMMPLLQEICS
Chain of Signal transducer and activator of transcription 3 (Homo sapiens) (P40763 whole entry, looked up): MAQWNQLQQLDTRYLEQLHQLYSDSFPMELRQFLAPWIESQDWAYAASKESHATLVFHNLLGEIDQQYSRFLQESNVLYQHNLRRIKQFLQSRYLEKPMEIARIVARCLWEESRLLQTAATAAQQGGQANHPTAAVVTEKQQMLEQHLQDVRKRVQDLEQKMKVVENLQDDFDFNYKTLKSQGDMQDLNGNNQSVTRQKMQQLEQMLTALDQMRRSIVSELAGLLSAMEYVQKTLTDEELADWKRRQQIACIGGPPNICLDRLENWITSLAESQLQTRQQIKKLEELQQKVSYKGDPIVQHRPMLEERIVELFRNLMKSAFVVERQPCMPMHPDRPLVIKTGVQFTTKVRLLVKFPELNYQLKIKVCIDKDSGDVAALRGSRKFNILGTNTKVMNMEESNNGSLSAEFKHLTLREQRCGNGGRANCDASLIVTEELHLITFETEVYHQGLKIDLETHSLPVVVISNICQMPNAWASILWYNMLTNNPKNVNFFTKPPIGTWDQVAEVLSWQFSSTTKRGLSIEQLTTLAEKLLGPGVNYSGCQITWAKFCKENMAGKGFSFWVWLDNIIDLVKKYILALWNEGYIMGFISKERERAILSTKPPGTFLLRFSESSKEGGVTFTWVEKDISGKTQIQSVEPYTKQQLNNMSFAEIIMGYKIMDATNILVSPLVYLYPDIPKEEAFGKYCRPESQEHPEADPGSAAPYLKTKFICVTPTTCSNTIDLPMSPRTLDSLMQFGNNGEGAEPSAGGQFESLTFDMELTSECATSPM
Chain of Estrogen receptor (Homo sapiens) (P03372 whole entry, looked up, the tested form may be a part): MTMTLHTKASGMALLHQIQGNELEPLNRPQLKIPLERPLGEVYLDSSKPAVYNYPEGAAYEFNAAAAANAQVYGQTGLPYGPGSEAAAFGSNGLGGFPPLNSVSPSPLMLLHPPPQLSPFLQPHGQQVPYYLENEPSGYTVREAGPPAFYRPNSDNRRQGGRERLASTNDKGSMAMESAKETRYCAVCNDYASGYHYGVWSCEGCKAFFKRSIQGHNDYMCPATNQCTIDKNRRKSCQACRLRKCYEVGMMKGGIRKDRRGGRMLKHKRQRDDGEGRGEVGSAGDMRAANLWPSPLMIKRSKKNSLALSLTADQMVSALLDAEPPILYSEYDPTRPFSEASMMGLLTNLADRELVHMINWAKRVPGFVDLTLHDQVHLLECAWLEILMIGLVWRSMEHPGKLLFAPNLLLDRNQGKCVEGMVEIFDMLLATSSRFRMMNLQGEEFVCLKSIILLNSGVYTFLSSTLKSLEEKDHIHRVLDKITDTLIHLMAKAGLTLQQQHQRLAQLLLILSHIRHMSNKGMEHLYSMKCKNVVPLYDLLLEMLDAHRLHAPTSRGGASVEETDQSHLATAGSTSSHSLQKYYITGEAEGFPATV
Chain of Transcription factor Sp1 (Homo sapiens) (P08047 whole entry, looked up): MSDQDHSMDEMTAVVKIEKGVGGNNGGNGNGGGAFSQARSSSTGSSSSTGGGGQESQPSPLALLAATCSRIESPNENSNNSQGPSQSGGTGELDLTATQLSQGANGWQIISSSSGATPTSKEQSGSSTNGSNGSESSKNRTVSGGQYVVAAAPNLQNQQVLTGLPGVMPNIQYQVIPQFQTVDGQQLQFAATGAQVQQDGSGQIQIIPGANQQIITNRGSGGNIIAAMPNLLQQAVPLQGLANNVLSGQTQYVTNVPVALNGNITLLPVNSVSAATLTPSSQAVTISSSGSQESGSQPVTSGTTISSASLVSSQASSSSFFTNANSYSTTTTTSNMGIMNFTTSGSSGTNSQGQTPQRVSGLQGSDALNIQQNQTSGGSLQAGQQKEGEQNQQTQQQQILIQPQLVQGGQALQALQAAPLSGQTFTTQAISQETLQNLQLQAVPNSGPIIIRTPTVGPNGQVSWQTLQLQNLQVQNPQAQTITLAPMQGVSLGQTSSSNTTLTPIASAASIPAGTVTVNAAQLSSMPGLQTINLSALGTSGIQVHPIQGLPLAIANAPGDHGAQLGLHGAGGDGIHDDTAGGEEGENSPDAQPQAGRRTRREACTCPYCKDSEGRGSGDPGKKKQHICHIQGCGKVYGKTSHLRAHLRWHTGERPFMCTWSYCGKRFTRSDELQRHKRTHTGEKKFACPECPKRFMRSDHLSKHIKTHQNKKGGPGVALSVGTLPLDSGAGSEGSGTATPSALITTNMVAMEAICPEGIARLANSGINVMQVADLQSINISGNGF

O=C(NC(=O)c1c(F)cccc1F)Nc1cc(Cl)c(Oc2ncc(C(F)(F)F)cc2Cl)c(Cl)c1
not listed: [9] | [10]
inactive: all other assays above

CC(=Cc1ccccc1)[N+](=O)[O-]
not listed: [3] | [5] | [10]
inactive: all other assays above

ClCc1ccccc1Cl
active: [1] 100 µM | [7] 100 µM
inactive: [2] | [3] | [4] | [5] | [6]

c1ccc2c(c1)Oc1ccccc1O2
not listed: [6] | [8] | [9]
inactive: all other assays above

N#Cc1cccnc1
not listed: [3] | [6] | [10]
inactive: all other assays above

CC(C)(C1CCC(O)CC1)C1CCC(O)CC1 (stereo unspecified)
active: [8] 11.2 µM
not listed: [3] | [5] | [6]
inactive: all other assays above

O=S(=O)(c1ccc(Cl)cc1)c1cc(Cl)c(Cl)cc1Cl
active: [2] 14.5 µM | [7] 2.79 µM
not listed: [9]
inactive: all other assays above

CC(C)C(C)(N)C#N (stereo unspecified)
inactive: [1] | [2] | [4] | [5] | [6] | [7]

NNCCO
not listed: [1] | [8] | [10]
inactive: all other assays above

Nc1cccnc1
active: [7] 50.1 µM
not listed: [1] | [8] | [9]
inactive: all other assays above

N#CCCC(Br)(C#N)CBr (stereo unspecified)
active: [4] 51 µM | [7] 43.9 µM
not listed: [1] | [10]
inactive: all other assays above

Cc1cc(C)cc(C)c1
inactive: [2] | [9] | [3] | [4] | [5] | [7]

c1ccc2sc(SNC3CCCCC3)nc2c1
active: [2] 148 µM | [6] 34.4 µM
not listed: [1] | [5]
inactive: all other assays above

COP(=S)(OC)Oc1cc(Cl)c(I)cc1Cl
active: [2] 37.3 µM | [4] 48.6 µM | [7] 24.7 µM
not listed: [1] | [8]
inactive: all other assays above

C[As+](C)(C)CC(=O)[O-]
inactive: [2] | [3] | [4] | [5] | [6] | [7]

C=CCOC(N)=O
not listed: [1] | [8] | [10]
inactive: all other assays above

O=C(CBr)c1ccc(O)cc1
inactive: [2] | [9] | [3] | [4] | [6] | [7]
